These results are taken from PubChem BioAssay (NCATS).

Test [1] has as its system CRL-7250. In words: Cytotoxic Profiling of Annotated Libraries Using Quantitative High-Throughput Screening (AID 1296008). For max response: % is set by controls: 0 for no effect and ±100 for the full control effect. Note: nearly all actives have a fitted effect of over 60% in size. The settings on record: Five cell lines viability, CellTiter-Glo ATP luminescence, 48-72 h; max response: stronger effect = lower value. The method, boiled down:
(§1)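 Cytotoxicity was measured as CellTiter-Glo ATP luminescence, read after 10 min at room temperature. Compound treatment of the cells lasted 48 or 72 hr at 37 degrees Celsius in a qHTS format.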
On the technique in general: ATP-based viability assays read luminescence as a measure of living cells.

Test [2] has as its system HEK293. Described as above. The settings on record: Five cell lines viability, CellTiter-Glo ATP luminescence, 48-72 h; max response: stronger effect = lower value. The method, boiled down: as §1
Test [3] has as its system HaCat. The description is as above. The settings on record: Five cell lines viability, CellTiter-Glo ATP luminescence, 48-72 h; max response: stronger effect = lower value. The method, boiled down: as §1
Test [4] has as its system KB-3-1. The test is described as above. The settings on record: Five cell lines viability, CellTiter-Glo ATP luminescence, 48-72 h; max response: stronger effect = lower value. The gist of the method:
as §1

Test [5] has as its system NIH3T3. Described as above. The settings on record: Five cell lines viability, CellTiter-Glo ATP luminescence, 48-72 h; max response: stronger effect = lower value. The gist of the method:
as §1

Test [6] relates to MCC-13. Kind of test: qHTS assay to identify novel small-molecules to repurpose for Merkel cell carcinoma treatment (AID 1296009). Note: nearly all actives have a fitted effect of over 60% in size. The settings on record: MCC and control cell lines, CellTiter-Glo viability, 72 h; series mostly up to 46 µM. The method, boiled down:
(§2)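 After compound transfer in DMSO, plates were kept 72 hr at 37 degree celsius. Luminescent ATP signal from CellTiter-Glo served as viability measure, normalized against DMSO and no-cell controls.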

Test [7] relates to MCC-26. The test is described as above. The settings on record: MCC and control cell lines, CellTiter-Glo viability, 72 h; series mostly up to 46 µM. The gist of the method:
as §2

Test [8] has as its system MKL-1. Described as above. The settings on record: MCC and control cell lines, CellTiter-Glo viability, 72 h; series mostly up to 46 µM. The gist of the method: as §2
Test [9] concerns MKL-2. The description is as above. The settings on record: MCC and control cell lines, CellTiter-Glo viability, 72 h; series mostly up to 46 µM. The gist of the method:
as §2

Test [10] concerns UISO. Described as above. The settings on record: MCC and control cell lines, CellTiter-Glo viability, 72 h; series mostly up to 46 µM. The gist of the method:
as §2

Test [11] deals with WaGa. The description is as above. The settings on record: MCC and control cell lines, CellTiter-Glo viability, 72 h; series mostly up to 46 µM. The method, boiled down:
as §2

For test [12], the system named is C33A. In words: Primary qHTS to identify gynecologic anti-cancer compounds using libraries of approved drugs and bioactive compounds (AID 1345084). Note: nearly all actives have a fitted effect of over 55% in size. The settings on record: Gynecologic cancer cell panel viability, ATPlite luminescence, 48 h; series mostly up to 57.5 µM. The gist of the method:
(§3)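 In this quantitative HTS, cell killing is estimated from loss of ATP-dependent luciferase light. Cells see five compound concentrations over a 48 h exposure.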

In test [13] the test system is CAOV3. The description is as above. The settings on record: Gynecologic cancer cell panel viability, ATPlite luminescence, 48 h; series mostly up to 57.5 µM. The gist of the method: as §3
Test [14] concerns CASKI. The test is described as above. The settings on record: Gynecologic cancer cell panel viability, ATPlite luminescence, 48 h; series mostly up to 57.5 µM. The method, boiled down:
as §3

Test [15] has as its system Es-2. The description is as above. The settings on record: Gynecologic cancer cell panel viability, ATPlite luminescence, 48 h; series mostly up to 57.5 µM. The method, boiled down:
as §3

Test [16] relates to TAB165. In words: qHTS profiling for inhibitors of Plasmodium falciparum proliferation (AID 504749). Note: nearly all actives have a fitted effect of over 60% in size. The settings on record: P. falciparum in erythrocytes, SYBR Green DNA, 72 h; series mostly up to 28.7 µM. The method, boiled down:
(§4)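 Three-day growth assay of blood-stage parasites in erythrocytes (0.3% parasitemia, 2.5% hematocrit) at 37 C, 5% CO2, quantified by SYBR Green DNA staining after overnight detergent lysis.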

Test [17] deals with W2. The test is described as above. The settings on record: P. falciparum in erythrocytes, SYBR Green DNA, 72 h; series mostly up to 28.7 µM. The method, boiled down:
as §4

For test [18], the system named is HACAT. Kind of test: qHTS assay to identify novel small-molecules to repurpose for Merkel cell carcinoma treatment (AID 1296009). Note: nearly all actives have a fitted effect of over 60% in size. The settings on record: MCC and control cell lines, CellTiter-Glo viability, 72 h; at 44.8 µM (top of the series) unless noted. The method, boiled down:
as §2
Background: Quantitative high-throughput screening tests each substance at several concentrations.

Test [19] has as its system HEK293T. The description is as above. The settings on record: MCC and control cell lines, CellTiter-Glo viability, 72 h; at 44.8 µM (top of the series) unless noted. The gist of the method: as §2

Where “and” joins values, the source holds several entries; their conditions need not be identical. Equal values may be shown once. Results filed as inconclusive are left out. Unmarked numbers belong to inactive results. Calls of active or inactive are those of the source. Calls come from the whole dose curve; as a rule, active = well fitted curve in the direction sought with a large enough effect; inconclusive = small, poorly fitted or top-dose-only effect, or another doubt; inactive = no such curve, though single readings can be large; an effect the other way counts as inactive or inconclusive.
Potency is the fitted concentration of half-maximal effect.

As for `O=C1OC2(c3ccc(O)cc3Oc3cc(O)ccc32)c2ccccc21`, the max response in test [1] was -1.47%; in test [2] it was -1.16%; in test [3], -26.2%; in test [4], -10.5%; in test [5] it was -4.38%. Moreover, the Potency entry in test [6], in test [7], in [8], in test [9], in test [10] and in test [11] was “inactive” each time. For the same compound, the Potency result in test [12], in test [13], in test [14] and in test [15] was “inactive” throughout.
Regarding `COc1cc(OC)cc(OC)c1`, the Potency result in test [16], in [17], in test [6], in [7], in [8] and in [9] was “inactive” each time. Moreover, the Potency result in test [10], in test [11], in [12], in [13], in test [14] and in test [15] was “inactive” throughout. The max response was -8.4% in [1]; 0.846% in test [2]; 4.71% in test [3]; -2.29% in [4]; -4.81% in test [5].
`COc1c2occc2c(OC)c2c(=O)cc(C)oc12`: the Potency result in test [16], in test [17], in test [6], in [7], in [8] and in test [9] was “inactive” each time. Further, the Potency entry in test [10], in test [11], in [12], in [14] and in [15] was “inactive” in each case. Further, the call in test [1], in test [3] and in [18] was inactive. Also, the max response is -0.27% in [2], 9.91% in test [4] and -9.5% in [5].
On to `C[C@]12C=CC(=O)C=C1[C@@H](F)C[C@@H]1[C@@H]2[C@@H](O)C[C@@]2(C)[C@H]1CC[C@]2(O)C(=O)CO`, for which the max response is 1.95% in test [1]; -9.41% in [2]; -4.4% in test [3]; 8% and -2.32% in [4]; -3.51% in [5]. Further, the Potency result in test [6], in [7], in test [8], in test [9], in test [10] and in test [11] was “inactive” throughout. The Potency entry in test [12], in test [13], in test [14] and in [15] was “inactive” in each case.
For the compound `CC1(C)O[C@@H]2C[C@H]3[C@@H]4C[C@H](F)C5=CC(=O)CC[C@]5(C)[C@H]4[C@@H](O)C[C@]3(C)[C@]2(C(=O)CO)O1`, the max response in test [1] was 2.33%; in [3], -7.7%; in test [4], 28%; in test [5], 0.0351%. Also, the compound was called inactive in [2] and in [19]. Further, the Potency entry in test [6], in test [7], in [8], in [9], in test [10] and in test [11] was “inactive” each time. The Potency entry in [12], in [14] and in [15] was “inactive” each time.
Turning to `CCCCC(CC)CN=C(N)NC(N)=NCCCCCCN=C(N)NC(N)=NCC(CC)CCCC` (centres undefined), the Potency is 1260 nM (active) in test [16]; 1070 nM (active) in test [17]; 7500 nM (active) in test [1]; 2990 nM (active) in [2]; 6680 nM (active) in test [3]; 10600 nM (active) in test [6]. In addition, the Potency in test [8] is 1330 nM (active); in test [9] it was 1880 nM (active); in test [10], 1880 nM (active); in test [11], 2660 nM (active).
Turning to `Oc1cc(O)c2c(c1)O[C@H](c1ccc(O)c(O)c1)[C@H](O)C2`, the max response was -5.79% in [1], 4.8% in [3], -0.959% in [4] and -0.255% in [5]. Also, the outcome in test [2] and in [19] was inactive. Moreover, the Potency entry in test [6], in [7], in [8], in test [9], in [10] and in [11] was “inactive” each time. In addition, the Potency entry in test [12], in [13], in [14] and in test [15] was “inactive” in each case.
Take `CCOC(=O)c1cccc(N)c1`: the Potency result in [16], in test [6], in [7], in [8], in test [9] and in test [10] was “inactive” throughout. Moreover, the Potency entry in test [11], in test [12], in test [13], in [14] and in test [15] was “inactive” each time. The max response in [1] was -5.88%; in test [2] it was -0.911%; in test [3], -20.5%; in [4], -6.64%; in test [5] it was -6.41%.
As to `CN1CCC[C@@H]1c1cccnc1`, the Potency result in test [16], in [17], in test [6], in test [7], in test [8] and in test [9] was “inactive” throughout. Besides, the Potency result in [10], in test [11], in [12], in test [14] and in test [15] was “inactive” each time. Further, the max response in test [1] is -7.79%; in test [2] it was -4.75%; in [4], -0.673%; in test [5], 0.585%. For the same compound, the compound was classed as inactive in test [3] and in [18].
With `CCCN1CCCC[C@H]1C(=O)Nc1c(C)cccc1C`, the Potency entry in test [16], in [6], in test [7], in [8], in test [9] and in [10] was “inactive” each time. Also, the Potency entry in test [11], in test [12], in test [14] and in test [15] was “inactive” each time. In addition, in [17], the Potency was 4780 nM (active). In addition, the max response in test [1] is -6.22%; in [2], -0.54%; in test [4], -10%; in test [5], -2.9%. The compound was classed as inactive in test [3] and in test [18].
With `CNC(=O)CN(CCN(CCN(CC(=O)[O-])CC(=O)NC)CC(=O)[O-])CC(=O)[O-].O.[Gd+3]`, the outcome in test [1], in test [2] and in test [19] was inactive. Besides, the max response is -1.56% in [3]; -5.37% and -4.64% in [4]; -1.76% in [5]. For the same compound, the Potency result in [6], in test [7], in test [8], in test [9], in [10] and in [11] was “inactive” each time. Also, the Potency result in test [12], in test [13], in [14] and in [15] was “inactive” in each case.
Consider `COc1cccc2c1C(=O)c1c(O)c3c(c(O)c1C2=O)C[C@@](O)(C(=O)CO)C[C@@H]3O[C@H]1C[C@H](N)[C@H](O)[C@H](C)O1`, for which the Potency is 1330 nM (active) in [1]; 266 nM (active) in test [2]; 944 nM (active) in test [3]; 150 nM (active) in test [5]; 5960 nM (active) in [6]; 2110 nM (active) in [7]. The Potency in test [8] is 211 nM (active); in [10], 750 nM (active); in [12], 2820 nM (active); in [13] it was 2510 nM (active); in test [14], 2000 nM (active); in test [15], 10000 nM (active). For the same compound, the max response in test [4] is -13.1%.
